Assay results reported in PubChem BioAssay (NCI).
This is part of a sample that, as a whole, favours compounds with a hit. Of some 83,000 tested, about 20% had one in any assay.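 For each line, cells grew in 96-well plates with the test compound present at a single concentration for 48 hours.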 Unmarked numbers belong to inactive results. Calls of active or inactive are those of the source. How the source made its calls: active means growth percent below 10; inactive means the rest.

Tested on: HT29 colon
Test: NCI-60 one-dose screen, 48 h (100 = growth as untreated, 0 = no growth, -100 = all killed)
Conditions: 10 µM

`CNC(=O)c1cc(Oc2ccc3c(c2)sc2nc(-c4ccc(N)cc4)cn23)ccn1` was tested, and the growth was 0.705% (active).
In the case of `COc1ccc2c(c1)OC(N)=C(C#N)C2c1cc(OC)c(OC)c(OC)c1` (stereo not given), the growth is reported as 0.78% (active).
In the case of `COc1ccc(-c2onc(N)c2-c2cc(OC)c3c(c2)OCO3)cc1`, the growth is reported as 7% (active).
With `CN(C)CCCOc1ccc(NC2=C(Cl)C(=O)C(Nc3ccc(OCCCN(C)C)cc3)=C(Cl)C2=O)cc1` the growth was -54.1% (active).
`COc1cccc(C2C(C#N)=C(N)Oc3cc(N)ccc32)c1` (stereo not given) was tested, and the growth was 2.39% (active).
In the case of `Cc1ccc(NCCN(C)CC(C)O)c2c(=O)c3ccccc3sc12` (stereo not given), the growth is reported as 7.09% (active).
For `CCCCN(CCCC)C(=O)[C@H](CC)[C@@H]1CC[C@@H](C)[C@@H]([C@H](C)[C@@H](O)[C@@H](C)C(=O)[C@H](CC)C2O[C@]3(C=C[C@@H](O)[C@]4(CC[C@@](C)([C@H]5CC[C@](O)(CC)[C@H](C)O5)O4)O3)[C@H](C)C[C@@H]2C)O1` (stereo not given in full), the growth was 7.79% (active).
For `COc1cc2cc(Oc3ccc(NC(=O)Nc4cccc(C(F)(F)F)c4)cc3)c(C)nc2cc1OC`, the growth was 6.55% (active).

Compared with `S=C(NCc1ccccc1)NCc1ccccc1`, `NC(N)=N/N=C(\c1ccccc1)C(O)c1ccccc1` (stereo not given) is lower in growth: 97% for the first, 92.3% for the second.

Going from `CC(=O)OC1C=CC(OC(C)=O)O1` (stereo not given) to `COC(=O)C1(O)NC(=C(C#N)C#N)C(C#N)=C1C(=O)c1ccc(OC)c(OC)c1` (stereo not given), the growth rises from 91.5% to 99.6%.

Going from `Cc1ccc(Cl)cc1NC(=O)CCl` to `O=C(Nc1cc(Cl)cc2c1-c1ccc(Cl)cc1C2O)C(Cl)Cl` (stereo not given), the growth rises from 82.9% to 84.9%.

Compared with `CCC(C)[C@H](NC(C)=O)C(=O)N[C@@H](CCCNC(=N)N)C(=O)N[C@@H](CCCCN)C(=O)N[C@@H](CC1CCC(O)CC1)C(=O)NC(C(=O)N[C@@H](CCSC)C(=O)N[C@@H](CCCNC(=N)N)C(=O)N[C@@]1(C)CCC/C=C\CCC[C@@](C)(C(=O)NC(C(=O)N[C@@H](CCC(=O)O)C(=O)N[C@@H](CC(C)C)C(=O)N[C@H](C(=O)N[C@@H](CCC(=O)O)C(N)=O)C(C)C)[C@@H](C)O)NC(=O)[C@H](CCC(N)=O)NC(=O)[C@H](CC(C)C)NC(=O)[C@H](CC(C)C)NC1=O)[C@@H](C)O` (stereo not given in full), `CC(C)N(CCOc1cccc(-c2nc3sccn3c2-c2ccnc(S(C)(=O)=O)n2)c1)C(C)C` is lower in growth: 90.6% for the first, 54.5% for the second.

Compared with `COc1cc2cc(Oc3ccc(NC(=O)c4cccc(C(F)(F)F)c4)cc3)c(C)nc2cc1OC`, `COc1cc2cc(Oc3ccc(NC(=O)c4ccccc4)cc3)c(C)nc2cc1OC` is higher in growth: 31.3% for the first, 104% for the second.

Compared with `CS(=O)(=O)c1nccc(-c2c(-c3cccc(OCc4ccc(F)cc4)c3)nc3sccn23)n1`, `CC(C)N(CCOc1ccc(-c2nc3sccn3c2-c2ccnc(S(C)(=O)=O)n2)cc1)C(C)C` is lower in growth: 82.9% for the first, 60.3% for the second.

Compared with `CCOC(=O)c1cc(C(=O)c2ccc(F)cc2F)n2ccccc12`, `CCOc1ccccc1/C=N\N=C\c1ccccc1O` is higher in growth: 77.4% for the first, 101% for the second.

Compared with `O=C(N/N=C/c1ccc(Cl)cc1)c1ccccc1Nc1cccc(C(F)(F)F)c1`, `CN(C)c1ccc(/C=N/NC(=O)c2ccccc2Nc2cccc(C(F)(F)F)c2)cc1` is higher in growth: 75.8% for the first, 97.2% for the second.

Going from `CC(C)(C)OC(=O)N1CCc2c(sc3ncnc(N/N=C/c4ccccc4Br)c23)C1` to `C/C(=N\O)c1ccc(NC(=O)CSc2nnc(-c3ccccc3)n2-c2ccccc2)cc1`, the growth rises from 77.2% to 84%.

First: NC(=O)c1cccc(-n2ccc3cc(NC(=O)Nc4ccc(Cl)c(C(F)(F)F)c4)ccc32)n1
Second: COc1ccc(Cl)cc1Nc1nc(C(F)(F)F)ccc1C(=O)N/N=C/c1ccc(Cl)cc1
The growth of the first is higher: 61.9% for the first, 25.2% for the second.

First: COc1cccc(-c2nc3sccn3c2-c2cccc(S(C)(=O)=O)c2)c1
Second: CCN(CC)CCCOc1cccc2c1C(=O)c1cccc(OCCCN(CC)CC)c1C2=O
The growth of the first is higher: 118% for the first, 11% for the second.

Tested on: SNB-75 CNS
Test: as above
Conditions: 10 µM

First: Clc1ccc(/C=C2\CCCC3C2=Nc2ccccc2NC3c2ccc(Cl)cc2)cc1 (stereo not given)
Second: O=C(N/N=C/c1ccc(Cl)cc1)c1ccccc1Nc1cccc(C(F)(F)F)c1
The growth of the first is higher: 88.2% for the first, 78.7% for the second.

First: CCC(c1ccc(OC)cc1)C(CC)c1ccc(O)c(CN2CCN(C)CC2)c1 (stereo not given)
Second: COc1ccc(-c2onc(N)c2-c2cc(OC)c3c(c2)OCO3)cc1
The growth of the first is higher: 56.9% for the first, 17.7% for the second.

Compared with `O=C(NCCCNS(=O)(=O)c1ccc(Cl)cc1)Nc1ccc(-n2cc(-c3ccncc3)c(-c3ccc(Cl)c(O)c3)n2)cc1`, `NC(=O)c1cccc(-n2ccc3cc(NC(=O)Nc4ccc(Cl)c(C(F)(F)F)c4)ccc32)n1` is lower in growth: 61.7% for the first, 47.5% for the second.

First: Nc1ncnc2c1ncn2C1(CO)OCC(O)C(O)C1O (stereo not given)
Second: CC(C)(C)OC(=O)N1CCc2c(sc3ncnc(N/N=C/c4ccccc4Br)c23)C1
The growth of the first is higher: 90.6% for the first, 74.5% for the second.

Going from `CN(C)CCOc1ccc(-c2nc3sccn3c2-c2ccnc(S(C)(=O)=O)n2)cc1` to `CC(C)N(CCOc1ccc(-c2nc3sccn3c2-c2ccnc(S(C)(=O)=O)n2)cc1)C(C)C`, the growth falls from 88.5% to 83.5%.

First: CC[C@H]1OC(=O)[C@H](C)[C@@H](O[C@H]2C[C@@](C)(OC)[C@@H](O)[C@H](C)O2)[C@H](C)[C@@H](O[C@@H]2O[C@H](C)C[C@H](N(C)C)[C@H]2O)[C@](C)(OC)C/C(C)=C2/O[C@@]1(C)C=C2C
Second: COc1cc(/C=C2\CCCC3=C2NC(N)=NC3c2cc(OC)c(OC)c(OC)c2)cc(OC)c1OC (stereo not given)
The growth of the first is higher: 49.1% for the first, 45.7% for the second.

Going from `O=[N+]([O-])c1cccc(/C=N/NC(=S)NC23CC4CC(CC(C4)C2)C3)c1` to `CN(C)c1ccc(/C=N/NC(=O)c2ccccc2Nc2cccc(C(F)(F)F)c2)cc1`, the growth rises from 17.9% to 94.4%.

First: CNC(=O)c1cc(Oc2ccc3c(c2)sc2nc(-c4ccc(N)cc4)cn23)ccn1
Second: CS(=O)(=O)c1nccc(-c2c(-c3cccc(OCc4ccc(F)cc4)c3)nc3sccn23)n1
The growth of the first is lower: 38.4% for the first, 95.9% for the second.

Going from `COc1ccc2c(c1)OC(N)=C(C#N)C2c1cc(OC)c(OC)c(OC)c1` (stereo not given) to `COC(=O)C1(O)NC(=C(C#N)C#N)C(C#N)=C1C(=O)c1ccc(OC)c(OC)c1` (stereo not given), the growth rises from 44.7% to 94.5%.

First: S=C(NCc1ccccc1)NCc1ccccc1
Second: NC(N)=N/N=C(\c1ccccc1)C(O)c1ccccc1 (stereo not given)
The growth of the first is lower: 82.2% for the first, 93.7% for the second.

First: CC(=O)OC1C=CC(OC(C)=O)O1 (stereo not given)
Second: Cc1ccc(Cl)cc1NC(=O)CCl
The growth of the first is higher: 95.3% for the first, 85.6% for the second.

Compared with `CCC(C)[C@H](NC(C)=O)C(=O)N[C@@H](CCCNC(=N)N)C(=O)N[C@@H](CCCCN)C(=O)N[C@@H](CC1CCC(O)CC1)C(=O)NC(C(=O)N[C@@H](CCSC)C(=O)N[C@@H](CCCNC(=N)N)C(=O)N[C@@]1(C)CCC/C=C\CCC[C@@](C)(C(=O)NC(C(=O)N[C@@H](CCC(=O)O)C(=O)N[C@@H](CC(C)C)C(=O)N[C@H](C(=O)N[C@@H](CCC(=O)O)C(N)=O)C(C)C)[C@@H](C)O)NC(=O)[C@H](CCC(N)=O)NC(=O)[C@H](CC(C)C)NC(=O)[C@H](CC(C)C)NC1=O)[C@@H](C)O` (stereo not given in full), `CC(C)N(CCOc1cccc(-c2nc3sccn3c2-c2ccnc(S(C)(=O)=O)n2)c1)C(C)C` is lower in growth: 107% for the first, 78% for the second.

First: COc1cc2cc(Oc3ccc(NC(=O)c4cccc(C(F)(F)F)c4)cc3)c(C)nc2cc1OC
Second: COc1cc2cc(Oc3ccc(NC(=O)Nc4cccc(C(F)(F)F)c4)cc3)c(C)nc2cc1OC
The growth of the first is higher: 68.4% for the first, 13% for the second.

Going from `COc1cc2cc(Oc3ccc(NC(=O)c4ccccc4)cc3)c(C)nc2cc1OC` to `C/C(=N\O)c1ccc(NC(=O)CSc2nnc(-c3ccccc3)n2-c2ccccc2)cc1`, the growth falls from 54.1% to 45.8%.

Compared with `CCOC(=O)c1cc(C(=O)c2ccc(F)cc2F)n2ccccc12`, `CCOc1ccccc1/C=N\N=C\c1ccccc1O` is higher in growth: 83.6% for the first, 97.6% for the second.

First: Cc1ccc(NCCN(C)CC(C)O)c2c(=O)c3ccccc3sc12 (stereo not given)
Second: CCN(CC)CCCOc1cccc2c1C(=O)c1cccc(OCCCN(CC)CC)c1C2=O
The growth of the first is higher: 57% for the first, 52.6% for the second.

Compared with `COc1cccc(-c2nc3sccn3c2-c2cccc(S(C)(=O)=O)c2)c1`, `COc1ccc(Cl)cc1Nc1nc(C(F)(F)F)ccc1C(=O)N/N=C/c1ccc(Cl)cc1` is lower in growth: 95.1% for the first, 33.8% for the second.

`O=C(Nc1cc(Cl)cc2c1-c1ccc(Cl)cc1C2O)C(Cl)Cl` (stereo not given) was tested, and the growth was 65.9%.

For `CC[C@@H](C(=O)[C@H](C)[C@H](O)[C@@H](C)[C@H]1O[C@H]([C@@H](CC)C(=O)N(CC)CC)CC[C@H]1C)C1O[C@]2(C=C[C@@H](O)[C@]3(CC[C@@](C)([C@H]4CC[C@](O)(CC)[C@H](C)O4)O3)O2)[C@H](C)C[C@@H]1C` (stereo not given in full), the growth was 6.47% (active).
`c1ccc(/C(=N\Nc2ccc3ccccc3n2)c2ccccn2)cc1` was tested, and the growth was -9.74% (active).
`CN(C)CCCOc1ccc(NC2=C(Cl)C(=O)C(Nc3ccc(OCCCN(C)C)cc3)=C(Cl)C2=O)cc1` was tested, and the growth was -77.9% (active).
In the case of `COc1cccc(C2C(C#N)=C(N)Oc3cc(N)ccc32)c1` (stereo not given), the growth is reported as 3.44% (active).
`CCCCN(CCCC)C(=O)[C@H](CC)[C@@H]1CC[C@@H](C)[C@@H]([C@H](C)[C@@H](O)[C@@H](C)C(=O)[C@H](CC)C2O[C@]3(C=C[C@@H](O)[C@]4(CC[C@@](C)([C@H]5CC[C@](O)(CC)[C@H](C)O5)O4)O3)[C@H](C)C[C@@H]2C)O1` (stereo not given in full) was tested, and the growth was -12.4% (active).
